According to article PMC5540273 (PLoS ONE, 2017):

Tests used:
Details in all cases: concentration: 1 μM, replicates: in singlicate; n = 1
[1] = system: PIP5K1A
[2] = system: PIP5K1C
[3] = system: PIP5K2B
[4] = system: T1, PIP5K2C
T1 construct: gene PIP4K2C

[5] = system: T2, PKAC-alpha
T2 construct: gene PRKACA

[6] = system: T3, PKAC-beta
T3 construct: gene PRKACB

[7] = system: PKMYT1
[8] = system: PKN1
[9] = system: PKN2
[10] = system: PLK1
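Note: KINOMEscan kinase panel screen.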

SMILES	%Inh [1]	%Inh [2]	%Inh [3]	%Inh [4]	%Inh [5]	%Inh [6]	%Inh [7]	%Inh [8]	%Inh [9]	%Inh [10]
COCCOCCOc1cc2ncc3c4ccc(C#N)cc4[nH]c3c2cc1OC	36%	63%	74%	60%	0%	0%	28%	17%	63%	0%
O=c1[nH]cc(-c2ccc(N3CCOCC3)cc2)c2sc(-c3cn[nH]c3)cc12 [GSK2276055]	0%	24%	1%	0%	0%	0%	0%	15%	0%	7%
Cc1cccc(NC(=O)Nc2ccc(Oc3ncnc4ccn(C)c34)cc2)c1	0%	49%	2%	32%	0%	0%	0%	0%	0%	0%
COc1ccc(Nc2nccc(NCCNC(=O)c3cc4ccccc4s3)n2)cc1 [GSK1379896]	0%	48%	22%	24%	0%	0%	0%	0%	0%	7%
Cn1cc(-c2ccc3c(c2)CCN3C(=O)Cc2cccc(Cl)c2)c2c(N)ncnc21 [GSK2606590]	0%	22%	10%	1%	7%	5%	9%	0%	0%	7%
COc1cc(Nc2ncc3c(C)nc(-c4cc5ccccc5[nH]4)n3n2)cc(OC)c1OC [GW869516]	0%	89%	29%	90.3%	0%	51%	25%	0%	0%	19%
c1ccc(Oc2ccc(Nc3ccnc4cc(-c5ccc(CNCCN6CCOCC6)o5)ccc34)cc2)nc1 [GW567145]	62%	71%	21%	57%	0%	0%	0%	0%	0%	0%
CC(C)c1nc(-c2cccc(NS(=O)(=O)c3c(F)cccc3F)c2F)c(-c2ccnc(Nc3ccc(N4CCOCC4)nc3)n2)s1 [GSK2008607]	0%	45%	0%	87%	0%	0%	24%	6%	0%	0%
CNC(=O)c1ccccc1Nc1nc(Nc2ccc(N3CCOCC3)cc2)ncc1Cl.Cl [GSK1576028]	45%	0%	85%	57%	96.5%	93.6%	32%	55%	52%	96.3%
COc1ccc(Nc2nccc(N3CCC(NC(=O)Nc4cccc(OC)c4)C3)n2)cc1 (stereo not shown) [GSK1379742]	0%	44%	14%	16%	1%	0%	0%	0%	0%	5%
